Screening data from PubChem BioAssay.
This is a sample that favours compounds with a hit; in the whole collection about 2.9% have one here.
B2AR arrestin – beta2AR (human) beta-arrestin recruitment activity; Potency, µM (series often up to 46.1 µM), inactives show at the top dose activation, hits mostly activators; 0.02% of 330,000 active; AID 492947; beta-arrestin recruitment to beta2AR, cell-based reporter; P07550; active = well fitted activation curve with a large enough effect; inconclusive = small, poorly fitted or top-dose-only effect;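 also: potency is read from the fitted curve at half-maximal effect; 0% = DMSO controls and full agonism = EC100 isoproterenol or metaproterenol; nearly all actives have a fitted effect of over 65% in size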
Target sequence (P07550 whole entry, looked up): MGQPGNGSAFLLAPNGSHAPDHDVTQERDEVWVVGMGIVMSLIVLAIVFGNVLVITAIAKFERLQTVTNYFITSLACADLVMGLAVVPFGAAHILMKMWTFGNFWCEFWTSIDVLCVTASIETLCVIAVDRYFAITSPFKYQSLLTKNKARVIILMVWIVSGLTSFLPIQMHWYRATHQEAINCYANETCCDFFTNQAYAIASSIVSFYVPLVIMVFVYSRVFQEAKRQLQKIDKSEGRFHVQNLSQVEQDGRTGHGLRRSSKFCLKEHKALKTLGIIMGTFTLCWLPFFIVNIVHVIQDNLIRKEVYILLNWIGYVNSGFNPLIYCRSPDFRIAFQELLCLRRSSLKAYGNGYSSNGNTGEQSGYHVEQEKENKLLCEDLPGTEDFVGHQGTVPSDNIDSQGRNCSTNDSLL
DRD3 antagonist – blocks the human D3 dopamine receptor | D3R cells, DiscoveRx beta-arrestin luminescence, antagonist mode; active compounds read low | max response, negative = inhibition, % | 2.5% of 360,000 active; in the data active = max response below about -50%; inconclusive = no clear call, values can overlap the other calls; also: % is scaled to controls: 0 for no effect and ±100 for the full control effect
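Cells plated overnight at 1500 cells/well, then exposed to library compounds with dopamine controls for 90 minutes at 37 degrees C. DiscoveRx reagent added for 30–60 minutes at room temperature; luminescence read, quantitative HTS format.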
DRD3 agonist – agonists of human D3 dopamine receptor; P35462; D3R DiscoveRx beta-arrestin cells, luminescence, 90 min; max activation, %; 0.58% of 410,000 active; AID 652048; in the data active = max activation above about 30%; also: 0% is about no effect
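Cells at 1500/well, incubated overnight, then treated with pinned compounds (dopamine as control) for 90 min at 37 degrees C. DiscoveRx reagent added for 30 - 60 minutes at room temperature; luminescence read.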
TSHR antag – blocks TSH signaling through the human TSH receptor. activity change, negative = inhibition, % at 11.5 µM. TSHR-expressing cells, TSH-stimulated cAMP HTRF, 2 h; active compounds read low. P16473. AID 504810. 0.2% of 330,000 active;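 active = activity change below a set negative limit, meaning inhibition stronger than a set level, cut at about -70% in these data; inconclusive = activity change between two set negative limits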; also: % is scaled to controls: 0 for no effect and ±100 for the full control effect
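Read-out is FRET at 665 nm (cryptate excitation 337 nm) from a cryptate-tagged anti-cAMP antibody, competed by cell cAMP against cAMP-d2. Compounds are tested on freshly harvested TSHR cells challenged with 4nM TSH (EC80) for 2 hours at 37 deg C.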
* = called active by the depositor; ? = inconclusive; . = not tested or not shown; ! = a repeat was not active.

SMILES	B2AR arrestin	DRD3 antagonist	DRD3 agonist	TSHR antag
CC(C)c1cc(-c2nc(-c3ccc(Cl)cc3)no2)n[nH]1	.	.	1	.
CCc1ccccc1N(CC)C(=O)c1c(C)oc2ncn(C)c(=O)c12	.	.	-2	.
COc1ccc(-c2cc3c(=O)n(CC(=O)NCc4ccc(Cl)cc4)ncn3n2)cc1	0%	11	5	-1
O=C(COC(=O)c1cccc(S(=O)(=O)N2CCc3ccccc32)c1)Nc1ncc(C(F)(F)F)cc1Cl	-1%	-57*	-2	1
Cn1nnnc1SCC1=C(C(=O)O)N2C(=O)C(NC(=O)C3CC3c3ccccc3)C2SC1 (stereo not given)	0%	9	2	-105*
Cc1cc(Cl)ccc1Oc1ncc(CN2CCN(c3ccccc3)CC2)s1	0%	27	25	-21
O=C(NCC(c1ccco1)N1CCN(c2ccccc2F)CC1)c1cccs1 (stereo not given)	0%	14	22	1
Cc1ccc(-c2ccc(CCC(=O)O)n2-c2ccc(C(C)C)cc2)cc1	.	.	2	.
Cc1ccc(-n2c(SCC(N)=O)nc3c(oc4ccccc43)c2=O)cc1C	.	.	1	.
CSc1nc(=O)n(CCC#N)nc1SC	.	-65*	-16	.
C(=C\c1ccccc1)/CN1CCN(C(c2cccs2)c2nnnn2-c2ccc3c(c2)OCCO3)CC1 (stereo not given)	.	-79*	-19	.
Cc1ccc(C)c(CN2CCCN(CC(=O)Nc3ccc(C)c(C)c3)S2(=O)=O)c1	.	.	6	.
COc1ccccc1N1CCN(C(=O)c2cc3c(-c4ccccc4F)nn(C)c3s2)CC1	.	.	56*	.
FC(F)(F)c1ccc(/C=N/N2CCN(Cc3cccc4ccccc34)CC2)cc1	0%	2	-2	2
Cc1ccccc1NC(=S)NCCC(c1ccccc1)c1ccccc1	-1%	-60*	-23	2
CCOC(=O)c1cnn(CCOC(=O)C(C)(C)C)c1NC(=O)C(C)(C)C	0%	23	12	11
Cn1c(N)c(C(=O)COC(=O)c2cc(C3CC3)nc3ccccc23)c(=O)n(Cc2ccccc2)c1=O	0%	3	36*	-6
COc1ccccc1NS(=O)(=O)c1ccc(-c2cc(C)no2)s1	0%	-1	51*	-10
O=C(Cn1c(-c2cccs2)cc2cc(F)ccc21)NCCc1ccc(Cl)cc1	.	.	3	.
COC(=O)c1c(-c2ccc(C)cc2)csc1NC(=O)Cc1ccc(OC)c(OC)c1	-1%	93	32*	-19
N#C/C(=N\Nc1ccc(Cl)cc1)C(=O)c1ccccc1	0%	0	-2	-48
N#Cc1ccc(-c2nc3c4ccccc4ccn3c2Cc2cccc(Cl)c2)cc1	.	0	-10	.
Cc1ccc(-n2cnc3cc(C(=O)NC4CCCCCC4)ccc32)cc1Cl	.	.	-16	.
COC(=O)C(C)NC(=O)N1CCN(c2nnc(C)c3c(C)n(-c4ccc(Cl)cc4)nc23)CC1 (stereo not given)	.	.	-15	.
CCCOc1ccccc1C1Oc2nc(SC)nnc2-c2ccccc2N1C(C)=O (stereo not given)	.	.	4	.
SMILES	B2AR arrestin	DRD3 antagonist	DRD3 agonist	TSHR antag
Nc1c2c(nc3ccc(Br)cc13)N(c1ccccc1)CC2	0%	-5	-6	-8
S=c1sc2c(Cl)ncnc2n1-c1ccccc1	0%	-61*	-6	?
Cc1cc(C)cc(OCC(=O)Nc2ccc(-c3nc4ccccc4s3)cc2)c1	.	.	-9	.
CCOc1ccc(Br)cc1S(=O)(=O)Nc1ccc(C(=O)Nc2ccccc2OC)cc1	0%	-51*	-22	11
Cc1ccc(-c2nn(C)c(=O)c3ccccc23)cc1CO	-1%	-50*	-2	5
CC(C)C[C@H](NC(=O)c1nc[nH]c1C(=O)N1CCNCC1)C(=O)OC(C)(C)C	0%	-54*	-17	-7
CCCCCCCCOC(=O)c1cc([N+](=O)[O-])c(Sc2ncnc3nc[nH]c23)c([N+](=O)[O-])c1	.	-55*	-12	.
COc1ccc(-c2cc3c(=O)n(CC(=O)NCCCN4CCN(Cc5ccccc5)CC4)ncn3n2)cc1	-1%	-67*	-15	1
CN1C(CC(=O)c2ccccc2)CCCC1CC(O)c1ccccc1 (stereo not given)	0%	-80*	-46	1
CS(=O)(=O)NCCCNc1ccc(Cl)cc1[N+](=O)[O-]	0%	-50*	-3	2
Cc1cccc(S(=O)(=O)NC(=O)C2(C)CCN2C(=O)CC2CCCCC2)c1 (stereo not given)	.	-4	4	.
O=C[C@H](O)[C@@H](O)[C@@H](O)[C@H](O)CO	.	.	-19	.
COc1cc(NC(=O)CCc2c(C)n(C)c3cc(-c4ccccc4C)nn3c2=O)cc(OC)c1OC	.	.	3	.
O=C(Nc1nccs1)c1nc[nH]c1C(=O)N1CCN(c2ccccc2)CC1	0%	-9	31*	-11
Cn1nnc2c(NCc3ccc(Cl)cc3)ncnc21	.	.	-3	.
Cc1ccc(N(Cc2cccs2)C(=O)COc2ccccc2[N+](=O)[O-])cc1	.	.	-6	.
COc1ccc(OC)c(CC(=O)Nc2cc(S(=O)(=O)N3CCCCC3)ccc2C)c1	0%	0	-2	-8
CCCC1CCC(C(=O)Nn2c(C)nc3ccccc3c2=O)CC1 (stereo not given)	0%	9	-2	3
CCOC(=O)[C@]12CCCC=C1N(CCc1ccc(OC)c(OC)c1)C(=O)[C@H](CC(=O)NCCc1ccccc1OC)C2	.	-25	-11	.
COc1cc(-c2ccc3oc(-c4ccsc4)c(C#CC4(O)CCCCC4)c3c2)cc(OC)c1OC	.	77	36*	.
COc1ccc(C)cc1-n1c(SCC(=O)NCc2ccco2)nc2c([nH]c3ccccc32)c1=O	.	.	-14	.
C=C1[C@@H](O)[C@H](CC(C)C)N(Cc2ccccc2Br)S1(=O)=O	.	-7	-21	.
COc1cc(CNc2ccc3[nH]c(=O)[nH]c3c2)ccc1OCc1ccc(F)cc1	3%	12	5	6
COc1ccc(Nc2nc(C)cc(-c3cc(-c4ccccc4)on3)n2)cc1	.	35	52*	.
CC1CCN(CCC(=O)Nc2ccc(Cl)cc2)CC1	-1%	-64*	-15	12
SMILES	B2AR arrestin	DRD3 antagonist	DRD3 agonist	TSHR antag
CN1CCN(C(=S)c2cn(Cc3ccc(Br)cc3)c3ccccc23)CC1	-1%	-88*	-8	-6
O=C1C[C@@H]2c3c(cccc3CN1Cc1ccccc1F)C[C@@H](O)[C@H]2O	.	0	49*	.
CN(C)c1cccc(C(=O)Nc2ccc3nc4n(c(=O)c3c2)CCCCC4)c1	1%	-61*	-2	-6
N=c1sccn1CC(=O)NCCc1ccc(Cl)cc1Cl	0%	-50*	-9	9
Cc1nn(C)c2c1c(-c1ccccc1)cc(=O)n2Cc1ccc(F)cc1	.	.	31*	.
CN(C)/C=C/c1oc2ccc(O)cc2c1[N+](=O)[O-]	0%	-52*	-6	-14
